TLR4 MyD88 comp = inhibitors of TLR4-MyD88 association in cells, primary screen, cell-based, HeLa CL3-4, BLA complementation, FRET ratio; Toll-like receptor 4 (Homo sapiens) + Myeloid differentiation primary response protein …; HeLa CL3-4 TLR4/MyD88 BLA complementation; inhibition, % at 8.4 µM; hit rate 0.18% among 200,000; AID 861, 2007; in the data active means inhibition above about 25%;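 further: 0% = vehicle and 100% = reference inhibitor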
Target sequence (O00206 whole entry, looked up): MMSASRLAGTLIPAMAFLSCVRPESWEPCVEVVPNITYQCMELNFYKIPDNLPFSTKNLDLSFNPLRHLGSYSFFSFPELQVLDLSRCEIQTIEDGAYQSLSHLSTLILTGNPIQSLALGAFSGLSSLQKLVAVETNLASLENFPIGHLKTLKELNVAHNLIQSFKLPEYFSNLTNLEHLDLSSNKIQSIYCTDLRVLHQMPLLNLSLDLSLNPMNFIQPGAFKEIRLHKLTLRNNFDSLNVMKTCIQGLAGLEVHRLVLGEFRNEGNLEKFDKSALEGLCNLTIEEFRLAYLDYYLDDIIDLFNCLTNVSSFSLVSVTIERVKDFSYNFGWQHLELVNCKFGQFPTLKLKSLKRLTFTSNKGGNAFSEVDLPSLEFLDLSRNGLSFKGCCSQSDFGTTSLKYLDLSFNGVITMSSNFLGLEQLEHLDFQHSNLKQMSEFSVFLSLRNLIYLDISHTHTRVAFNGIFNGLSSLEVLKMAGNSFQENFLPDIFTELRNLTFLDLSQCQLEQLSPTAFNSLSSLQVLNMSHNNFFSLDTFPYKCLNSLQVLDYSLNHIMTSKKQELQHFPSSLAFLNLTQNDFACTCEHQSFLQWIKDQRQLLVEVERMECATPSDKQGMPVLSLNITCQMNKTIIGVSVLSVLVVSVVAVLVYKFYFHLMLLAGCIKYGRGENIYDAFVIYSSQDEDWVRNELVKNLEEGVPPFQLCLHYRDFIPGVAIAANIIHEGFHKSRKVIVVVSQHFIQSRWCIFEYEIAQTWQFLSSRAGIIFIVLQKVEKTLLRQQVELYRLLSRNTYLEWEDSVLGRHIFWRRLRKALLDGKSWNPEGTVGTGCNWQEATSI
Target sequence (Q99836 whole entry, looked up): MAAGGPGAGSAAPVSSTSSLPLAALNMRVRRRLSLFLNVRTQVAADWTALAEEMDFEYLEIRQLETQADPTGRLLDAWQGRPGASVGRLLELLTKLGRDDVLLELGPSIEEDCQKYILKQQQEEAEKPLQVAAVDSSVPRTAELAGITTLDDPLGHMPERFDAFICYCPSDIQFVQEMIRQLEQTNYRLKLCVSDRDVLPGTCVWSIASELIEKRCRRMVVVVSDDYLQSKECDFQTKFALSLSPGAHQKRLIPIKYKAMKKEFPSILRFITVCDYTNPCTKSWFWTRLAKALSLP
TLR9-MyD88 block = inhibitors of TLR9-MyD88 association in cells, primary screen, cell-based, CHO, BLA complementation, fluorescence | hit rate 0.21% among 340,000 | CCF4 FRET ratio | AID 504734, 2011 | inhibition, % at 4.98 µM | Toll-like receptor 9 (Homo sapiens) + Myeloid differentiation primary response protein …;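 active means inhibition above the mean over all tested compounds plus 3 SD, cut at about 21% in these data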;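 further: 0% = DMSO only wells and 100% = clavulanate BLA inhibitor control wells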
HSF1 inh = HSF1 inhibitors in luciferase reporter cells, primary screen, cell-based, NIH3T3, luminescence; NIH3T3-HGL HSE-luciferase, MG132-induced, luminescence 8 h; hits give low values; activity change, negative = inhibition, % at 7.5 µM (by protocol); hit rate 0.77% among 300,000;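 active means more than half of replicate wells show activity change below -50%, luminescence cut by over half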;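 further: luciferase reports HSF-1 transcriptional activity via heat shock element; 0% = median of DMSO wells and -100% = zero luminescence signal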
NOD2 RIPK2 PPI = NOD2-RIPK2 binding disruptors in cells, primary screen, fluorescence, CHO cells, BLA complementation; Receptor-interacting serine/threonine-protein kinase 2 (Homo sapiens), O43353; CCF4 ratio; inhibition, % at 4.98 µM; hit rate 0.38% among 360,000; AID 624267, 2012; in the data active means inhibition above about 21%;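 further: 0% = vehicle only and 100% = reference blocker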
HSF1 activator = HSF-1 activators, primary screen, NIH3T3-HGL cells, MG132 stress, luminescence, single point | NIH3T3-HGL HSF-1 luciferase reporter, 8 h; 100% = twice DMSO control signal | activation, % at 9 µM | hit rate 1.7% among 300,000 | AID 504408, 2011;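 active means mean replicate activation of at least 50% with a set share of replicates each reaching 50%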;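 further: 0% = median of the neutral control wells and 100% = twice that signal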
* marks the source's active call; other numbers are inactive results; nt = no result shown. Only some compounds are listed: those with a hit (about 2.4% of all), similar ones and a draw of the others.

SMILES	TLR4 MyD88 comp	TLR9-MyD88 block	HSF1 inh	NOD2 RIPK2 PPI	HSF1 activator
CCN1CCN(C(=O)/C=C/c2ccc(C)o2)CC1	2.2	-2.4	-8.8	6.1	-0.1
CC(=O)c1ccc(NC(=O)c2ccc([N+](=O)[O-])o2)cc1	nt	7.9	93.7	15.2	90.8*
CC(=O)C1C(=O)c2c(cccc2[N+](=O)[O-])C1=Nc1ccc(S(N)(=O)=O)cc1 (centres undefined)	-14.0	-1.2	-90.8*	-9.5	-92.0
Cc1cccc(CCNC(=O)C2CCCN(c3cnccn3)C2)c1 (centres undefined)	nt	-5.7	1.5	-5.4	-6.0
COc1c(C)cccc1C(=O)Nc1ccc(N2CCOCC2)c(Cl)c1	2.5	-6.5	25.0	2.7	60.3*
Cc1ccc(/C=C/C(=O)N2CCCC(C)C2)cc1 (centres undefined)	-9.5	3.2	24.2	0.6	64.9*
Cc1cc(C)cc(N(C(=O)c2ccccn2)C(C(=O)NC2CCCCC2)c2ccncc2)c1 (centres undefined)	nt	4.0	0.8	1.7	15.1
CC12CCC(C/C1=N\N=C1\NC(=O)/C(=C\c3ccc(Cl)cc3)S1)C2(C)C (centres undefined)	-14.4	-4.1	-94.2*	-5.3	-94.4
Cc1c(Cl)cccc1NC(=O)CSc1nc2c(c(=O)[nH]1)CCCC2	-0.6	nt	12.4	nt	60.2*
Cc1ccc(NC(=O)c2oc3ccccc3c2C)nc1	nt	-5.0	35.0	5.3	55.9*
O=C(CSc1nnc(-c2ccccc2)o1)Nc1ccccc1F	-10.3	5.4	3.9	-10.2	17.2
O=C(NCCc1ccccc1O)c1cc2c(cc1[N+](=O)[O-])OCO2	nt	-0.5	nt	-12.1	nt
CSc1nnc(NC(=O)c2nc(S(=O)(=O)Cc3ccccc3)ncc2Cl)s1	nt	-6.2	-26.9	5.8	-27.9
O=C(c1ccco1)N1CCN(C(=O)c2ccc(COc3ccc4c(c3)CCC4)o2)CC1	-4.1	6.2	11.5	-1.2	15.8
O=C(CCN1CCc2ccccc2CC1)c1ccc2c(c1)OCCO2	8.3	-2.6	55.1	4.1	82.2*
C=CCN(CC=C)c1ncnc2[nH]ncc12	nt	-12.5	nt	4.7	nt
CC1=Nc2ccc(C)c3nc(C)cc(c23)N1c1ccc(C)cc1	7.9	-0.1	-53.4*	1.7	-64.1
NC(=O)c1ccc(NC(=O)Nc2ccc3c(c2)OCO3)cc1	nt	-7.3	16.1	-2.0	58.2*
Cc1cc(NCCCN2CCOCC2)n2ncc(-c3ccccc3)c2n1	-7.1	5.8	-12.4	-6.9	-26.6
O=C1c2ccccc2C(=O)N1CCOc1ccccc1	3.8	-10.3	79.7	-1.3	124.7*
CCCc1cc(C(=O)Nc2nccs2)cs1	-7.5	-6.9	52.7	6.6	86.3*
Cc1ccc(-c2nnc(SCc3ccccc3F)o2)cc1	-6.6	1.3	26.1	-2.1	57.6*
CC(C)=C(NC(=O)c1ccccc1Cl)C(=O)NCCc1nc2ccccc2[nH]1	nt	-4.1	nt	-0.6	nt
Cc1ccc(C(=O)N(CC(C)C)c2c(N)n(Cc3ccccc3)c(=O)[nH]c2=O)o1	nt	5.1	-1.0	-4.2	34.2
CCc1ccc(C(O)c2ncc(-c3ccccc3C(F)(F)F)[nH]2)cc1 (centres undefined)	nt	nt	nt	11.4	nt
SMILES	TLR4 MyD88 comp	TLR9-MyD88 block	HSF1 inh	NOD2 RIPK2 PPI	HSF1 activator
Cc1nonc1OCCNCCNc1ccc([N+](=O)[O-])cc1Cl	0.7	-4.0	36.2	-9.0	77.1*
OC(CNCc1cccc(Cl)c1)c1ccccc1 (centres undefined)	0.3	-0.6	24.9	1.4	72.5*
Cc1ccc(-c2nn(-c3ccccc3)cc2C(=O)O)o1	1.8	nt	-2.8	nt	2.3
Cc1ccc(-c2csc(NC(=O)c3ccco3)n2)cc1C	nt	-3.5	8.5	6.1	62.4*
C=C(CN(C)C)C(=O)c1cc(C)ccc1C	nt	-0.2	nt	45.2*	nt
CC(=O)c1ccc(NC(=O)c2ccc(C)c(Br)c2)cc1	-12.1	6.4	32.3	6.7	56.0*

Screening data: PubChem, several laboratories
